Results as given in PubChem BioAssay (NCI).
Where “and” joins values, the source holds several entries; their conditions need not be identical. Equal values may be shown once. Compounds without any hit were thinned out: in the full panel of roughly 83,000, 20% have a hit.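 Values shown are percent growth following 48 h exposure of cells in 96-well plates to a single concentration of compound; below 10 was considered active.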 Calls of active or inactive are those of the source.

Key:
Assay in all cases: NCI-60 one-dose screen, 48 h (100 = growth as untreated, 0 = no growth, -100 = all killed)
SK-MEL-2 melanoma = conditions: 10 µM unless noted
EKVX NSCLC = conditions: 10 µM unless noted
SN12C renal = conditions: 10 µM unless noted
UO-31 renal = conditions: 10 µM unless noted
TK-10 renal = test system: TK-10 renal
ACHN renal = conditions: 10 µM unless noted
CAKI-1 renal = conditions: 10 µM unless noted
A498 renal = conditions: 10 µM unless noted
CCRF-CEM leukemia = conditions: 10 µM unless noted
MOLT-4 leukemia = conditions: 10 µM unless noted

Measured: growth

Cc1[nH]c2ccccc2c1C1=CC(=O)C=CC1=O
inactive: SK-MEL-2 melanoma 93.7% | EKVX NSCLC 107% | SN12C renal 90.8% | UO-31 renal 59.5% | TK-10 renal; 10 µM unless noted 92.2% | ACHN renal 58.7% | CAKI-1 renal 96.8% | A498 renal 121% | CCRF-CEM leukemia 28.4%

CCN(CC)c1ccc(/C=C2/NC(=O)NC2=O)cc1
inactive: SN12C renal 55.9% | UO-31 renal 53.5% | TK-10 renal; 10 µM unless noted 49.5% | ACHN renal 71.4% | CAKI-1 renal 39% | A498 renal 23.8%
active: SK-MEL-2 melanoma 8.13% | EKVX NSCLC 1.53%

CCOC(=O)Nc1ccc2nc(N3CCCCCC3)sc2c1
inactive: SK-MEL-2 melanoma 36.8% | EKVX NSCLC 59.9% | SN12C renal 44.2% | UO-31 renal 39.2% | TK-10 renal; 10 µM unless noted 51.1% | ACHN renal 61.9% | CAKI-1 renal 27.2% | A498 renal 54.7% | CCRF-CEM leukemia 16.7%

Cc1cc(O)c2cc3c(O)c(O)ccc3cc2c1
active: TK-10 renal; 100 µM -14.3% and -64.8%
inactive: SK-MEL-2 melanoma 124% | EKVX NSCLC 106% | SN12C renal 112% | UO-31 renal 102% | TK-10 renal; 10 µM 115% | ACHN renal 106% | A498 renal 103% | CCRF-CEM leukemia 118% | MOLT-4 leukemia 105%

COc1ccc(C2c3cccn3-c3ccccc3N2C(C)=O)cc1 (centres undefined)
active: MOLT-4 leukemia 1.08%
inactive: SK-MEL-2 melanoma 117% | EKVX NSCLC 85.9% | SN12C renal 99.8% | UO-31 renal 70.6% | TK-10 renal; 10 µM unless noted 103% | ACHN renal 99% | CAKI-1 renal 84.2% | A498 renal 86% | CCRF-CEM leukemia 88.3%

CCN(CC)c1ccc(/C=N/NC(=O)c2ccc(S(C)(=O)=O)cc2)c(O)c1
active: UO-31 renal -1.73% | CCRF-CEM leukemia 6.94% | MOLT-4 leukemia 2.7%
inactive: SK-MEL-2 melanoma 19.5% | EKVX NSCLC 15.5% | SN12C renal 31.2% | TK-10 renal; 10 µM unless noted 30.5% | ACHN renal 17.1% | CAKI-1 renal 20.4% | A498 renal 45.3%

C#CCO[C@H]1CC[C@H](OCC#C)[C@@H]2[C@H]1[C@H]1C[C@@H]3[C@@]4(C)CCC[C@@](C)(C(=O)OC)[C@@H]4CC[C@@]23C=C1C(C)C
inactive: SK-MEL-2 melanoma 85% | EKVX NSCLC 74.4% | SN12C renal 86.3% | UO-31 renal 50.5% | TK-10 renal; 10 µM unless noted 93.7% | ACHN renal 92.6% | CAKI-1 renal 59.3% | A498 renal 108% | MOLT-4 leukemia 56.2%
active: CCRF-CEM leukemia -52.9%

C(=Nc1ccc(-c2ccc(N=Cc3ccccc3)cc2)cc1)c1ccccc1
inactive: SK-MEL-2 melanoma 109% | EKVX NSCLC 105% | SN12C renal 93.3% | UO-31 renal 66.6% | TK-10 renal; 10 µM unless noted 110% | ACHN renal 101% | CAKI-1 renal 94.3% | A498 renal 97.9% | CCRF-CEM leukemia 88.3% | MOLT-4 leukemia 83%

CC1=C(O)C(=O)CC1
inactive: SK-MEL-2 melanoma 118% | EKVX NSCLC 96.2% | SN12C renal 97% | UO-31 renal 94% | TK-10 renal; 10 µM unless noted 111% | ACHN renal 111% | CAKI-1 renal 90.9% | A498 renal 83.7% | CCRF-CEM leukemia 115% | MOLT-4 leukemia 108%

Cc1csc(N/N=C/c2ccncc2)n1
inactive: SK-MEL-2 melanoma 97.7% | EKVX NSCLC 90.1% | SN12C renal 97.8% | UO-31 renal 95% | TK-10 renal; 10 µM unless noted 91% | ACHN renal 103% | CAKI-1 renal 99.5% | A498 renal 85.2%

CCCCCCCCCCCCC1CCC(=O)O1 (centres undefined)
inactive: SK-MEL-2 melanoma 103% | EKVX NSCLC 92.7% | SN12C renal 98.9% | UO-31 renal 92.5% | TK-10 renal; 10 µM unless noted 102% | ACHN renal 97.3% | CAKI-1 renal 91.6% | A498 renal 96.2% | CCRF-CEM leukemia 105% | MOLT-4 leukemia 95.5%

COCc1nc(NS(=O)(=O)c2ccc(N)cc2)nc(C)c1Br
inactive: SK-MEL-2 melanoma 96.6% | EKVX NSCLC 95.9% | SN12C renal 108% | UO-31 renal 95.4% | TK-10 renal; 10 µM unless noted 93.1% | ACHN renal 102% | CAKI-1 renal 102% | A498 renal 118% | CCRF-CEM leukemia 103% | MOLT-4 leukemia 103%

O=C(NNC(=O)c1cccc(Cl)c1)c1ccccc1
inactive: SK-MEL-2 melanoma 100% | EKVX NSCLC 103% | SN12C renal 106% | UO-31 renal 99.3% | TK-10 renal; 10 µM unless noted 117% | ACHN renal 130% | CAKI-1 renal 103% | A498 renal 73.2% | CCRF-CEM leukemia 98.4% | MOLT-4 leukemia 100%

CC(=O)NC1C(O[C@H]2C[C@H]3[C@@H]4CC=C5C[C@@H](O)CC[C@]5(C)[C@H]4CC[C@]3(C)[C@H]2[C@H](C)C(=O)CCC(C)C)OCC(O)C1O (some centres undefined)
inactive: EKVX NSCLC 46.3% | SN12C renal 89.6% | TK-10 renal; 10 µM unless noted 60.4% | ACHN renal 44.3% | CAKI-1 renal 30.2% | CCRF-CEM leukemia 11.5%
active: SK-MEL-2 melanoma -15.9% | UO-31 renal 1.5% | A498 renal -20.3% | MOLT-4 leukemia -8.22%

CCCCCCCCOC(=O)C(C)OC(=O)OCCOCCOC(=O)OC(C)C(=O)OCCCCCCCC (centres undefined)
inactive: SK-MEL-2 melanoma 110% | EKVX NSCLC 94% | SN12C renal 99.3% | UO-31 renal 87.5% | TK-10 renal; 10 µM unless noted 115% | ACHN renal 98.8% | CAKI-1 renal 95.8% | A498 renal 119% | CCRF-CEM leukemia 102% | MOLT-4 leukemia 108%

CN(C)c1ccc(C2(Cl)c3ccccc3N(C)c3ccccc32)cc1
inactive: SK-MEL-2 melanoma 61.2% | EKVX NSCLC 47.8% | SN12C renal 19.1% | UO-31 renal 71.8% | TK-10 renal; 10 µM unless noted 64.3% | ACHN renal 55.6% | CAKI-1 renal 81.2% | A498 renal 77.2% | CCRF-CEM leukemia 27.7% | MOLT-4 leukemia 49.7%

Cc1ccc(C)c(NC(=O)c2sc3c(=O)[nH]cnc3c2C)c1
inactive: SK-MEL-2 melanoma 41.4% | EKVX NSCLC 85% | SN12C renal 101% | UO-31 renal 74.9% | TK-10 renal; 10 µM unless noted 77.8% | ACHN renal 116% | CAKI-1 renal 64.5% | A498 renal 70.3% | CCRF-CEM leukemia 83.1% | MOLT-4 leukemia 69.9%

CS(=O)(=O)c1ccc(C(=O)N/N=C/c2ccc3c(c2)OCO3)cc1
inactive: SK-MEL-2 melanoma 89.1% | EKVX NSCLC 100% | SN12C renal 99.2% | UO-31 renal 96.3% | TK-10 renal; 10 µM unless noted 106% | ACHN renal 105% | CAKI-1 renal 93% | A498 renal 94.6% | CCRF-CEM leukemia 87% | MOLT-4 leukemia 70.8%

O=C(CCl)N1c2ccccc2Oc2ccc3ccccc3c21
active: SN12C renal -57.6% | UO-31 renal -92.1% | TK-10 renal; 10 µM unless noted -9.22% | ACHN renal -95.9% | CAKI-1 renal -45.6% | CCRF-CEM leukemia 0.604% | MOLT-4 leukemia -4.23%
inactive: SK-MEL-2 melanoma 20.2% | EKVX NSCLC 59.1% | A498 renal 110%

COc1cc(-c2nn(C(=O)NCCN3CCN(C)CC3)cc2-c2ccncc2)ccc1Cl
inactive: SK-MEL-2 melanoma 89.5% | EKVX NSCLC 46.9% | SN12C renal 82.4% | UO-31 renal 54% | TK-10 renal; 10 µM unless noted 20.5% | ACHN renal 69.5% | CAKI-1 renal 79.7% | A498 renal 65.8% | CCRF-CEM leukemia 88.8% | MOLT-4 leukemia 77.4%

C=CCOC(=O)C1=C(C)NC2=C(C(=O)CC(C)(C)C2)C1c1ccc(OC)cc1 (centres undefined)
inactive: SK-MEL-2 melanoma 95% | EKVX NSCLC 101% | SN12C renal 106% | UO-31 renal 85.2% | TK-10 renal; 10 µM unless noted 114% | ACHN renal 98.6% | CAKI-1 renal 80.8% | A498 renal 85.5% | CCRF-CEM leukemia 97.4% | MOLT-4 leukemia 89.7%

COc1cc(C2CC(c3ccc(C)cc3)=NN2C=O)ccc1Oc1ccnc2cc(Cl)ccc12 (centres undefined)
active: SK-MEL-2 melanoma 6.3%
inactive: EKVX NSCLC 79.2% | SN12C renal 75.7% | UO-31 renal 95.3% | TK-10 renal; 10 µM unless noted 54.5% | ACHN renal 48.3% | CAKI-1 renal 69.7% | A498 renal 53.3% | CCRF-CEM leukemia 82.8% | MOLT-4 leukemia 80.3%

Cn1cnc([N+](=O)[O-])c1S(=O)(=O)Oc1cccc2ccccc12
inactive: SK-MEL-2 melanoma 85% | EKVX NSCLC 97.1% | SN12C renal 79.2% | TK-10 renal; 10 µM unless noted 96.3% | A498 renal 97.6% | MOLT-4 leukemia 32.8%
active: UO-31 renal -31% | ACHN renal 4.28% | CAKI-1 renal -20.9% | CCRF-CEM leukemia -1.53%

CCOC(=O)C1=C(C(=O)OCC)N(c2cc(OC)c(OC)c(OC)c2)C(N)=C(C#N)C1c1cc(=O)[nH]c2ccccc12 (centres undefined)
inactive: SK-MEL-2 melanoma 115% | EKVX NSCLC 89.3% | SN12C renal 98.5% | UO-31 renal 76.8% | TK-10 renal; 10 µM unless noted 100% | ACHN renal 97.6% | CAKI-1 renal 87% | A498 renal 78.1% | CCRF-CEM leukemia 113% | MOLT-4 leukemia 100%

CCOC(=O)C1C(=O)C=C(c2ccccc2)CC1c1sc(N(C)Cc2ccccc2)nc1Cl (centres undefined)
inactive: SK-MEL-2 melanoma 84.4% | EKVX NSCLC 87.9% | SN12C renal 94.3% | UO-31 renal 76.1% | TK-10 renal; 10 µM unless noted 107% | ACHN renal 95.3% | CAKI-1 renal 68.7% | A498 renal 107% | CCRF-CEM leukemia 84% | MOLT-4 leukemia 71.1%

CCN(CC)C(=O)O/N=C(/C)c1ccccc1
inactive: SK-MEL-2 melanoma 102% | EKVX NSCLC 112% | SN12C renal 100% | UO-31 renal 101% | TK-10 renal; 10 µM unless noted 87.2% | ACHN renal 112% | CAKI-1 renal 115% | A498 renal 103% | CCRF-CEM leukemia 100% | MOLT-4 leukemia 109%

CO[C@H](C(=O)[C@@H](O)[C@@H](C)O)[C@@H]1Cc2cc3cc(O[C@H]4C[C@@H](O[C@H]5C[C@@H](O)[C@H](O)C(C)O5)[C@H](O)C(C)O4)c(C)c(O)c3c(O)c2C(=O)[C@H]1O[C@H]1C[C@@H](O[C@H]2C[C@@H](O[C@H]3C[C@](C)(O)C(=O)C(C)O3)[C@@H](O)C(C)O2)[C@H](O)C(C)O1 (some centres undefined)
inactive: SN12C renal 13.6% | CCRF-CEM leukemia 10.3%
active: SK-MEL-2 melanoma -57.6% | EKVX NSCLC 0.189% | UO-31 renal -11.3% | TK-10 renal; 10 µM unless noted -10.9% | ACHN renal 2.84% | CAKI-1 renal 1.12% | A498 renal -33% | MOLT-4 leukemia 1.04%
